Experiment in all cases: DAPPL (digital affinity profiling via proximity ligation, sequencing); 10 mM Tris-HCl pH 7.5, 50 mM NaCl, 1 mM DTT, 4% glycerol, room temperature, 30 min; GST-TFs on glutathione beads, 16-mer random dsDNA library, 0.1% formaldehyde crosslink after washing; high values mean tight binding
The target in one test is T1, FEV (Homo sapiens, UniProt Q99581 1-238).
T1 sequence: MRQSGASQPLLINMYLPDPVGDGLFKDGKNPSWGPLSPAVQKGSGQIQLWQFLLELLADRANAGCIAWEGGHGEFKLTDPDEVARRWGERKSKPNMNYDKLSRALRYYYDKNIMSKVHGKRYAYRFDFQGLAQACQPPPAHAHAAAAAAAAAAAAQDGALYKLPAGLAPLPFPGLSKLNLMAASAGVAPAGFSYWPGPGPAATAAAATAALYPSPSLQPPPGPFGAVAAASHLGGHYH
The conditions noted are these: protein: recombinant; tags: N-terminal GST; dsDNA, one strand shown. A digest of the protocol: (§1)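 Human transcription factors fused to GST were expressed in yeast, captured on glutathione beads, given DNA barcodes and pooled with a GST-only negative control. Pools were incubated with 200 nmole of a 16-mer random double-stranded DNA library in Tris/NaCl/DTT/glycerol buffer at room temperature for 30 min. They were then washed, crosslinked with 0.1% formaldehyde, proximity-ligated (BsaI/T4 ligase, 1 h, 37 °C), PCR-amplified and sequenced on an Illumina NextSeq500. Binding signal is each 6-mer's read frequency for a factor divided by its frequency for the GST control.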

The target of a further test is ETV5 (Homo sapiens, UniProt P41161 1-510). The conditions noted are these: protein: recombinant; tags: N-terminal GST; dsDNA, one strand shown. In a few lines: as §1
Another test deals with HSF1 (Homo sapiens, UniProt Q00613 1-529). The conditions noted are these: protein: recombinant; tags: N-terminal GST; chain copies: 3; dsDNA, one strand shown. In a few lines:
as §1

The next test has as its target T2, SPIC (Homo sapiens, UniProt Q8N5J4 1-248).
T2 sequence: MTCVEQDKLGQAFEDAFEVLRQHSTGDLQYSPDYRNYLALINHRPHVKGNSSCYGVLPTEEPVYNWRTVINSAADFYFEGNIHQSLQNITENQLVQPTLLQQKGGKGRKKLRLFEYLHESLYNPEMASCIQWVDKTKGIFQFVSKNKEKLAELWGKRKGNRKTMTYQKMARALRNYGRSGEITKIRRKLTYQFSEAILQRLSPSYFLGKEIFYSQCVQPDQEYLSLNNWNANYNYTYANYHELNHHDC
The conditions noted are these: protein: recombinant; tags: N-terminal GST; dsDNA, one strand shown. A digest of the protocol:
as §1

The next test has as its target ELF4 (Homo sapiens, UniProt Q99607 1-663). The conditions noted are these: protein: recombinant; tags: N-terminal GST; dsDNA, one strand shown. A digest of the protocol: as §1
The target of the next test is T3, ELK4 (Homo sapiens, UniProt P28324-2 1-405).
T3 sequence: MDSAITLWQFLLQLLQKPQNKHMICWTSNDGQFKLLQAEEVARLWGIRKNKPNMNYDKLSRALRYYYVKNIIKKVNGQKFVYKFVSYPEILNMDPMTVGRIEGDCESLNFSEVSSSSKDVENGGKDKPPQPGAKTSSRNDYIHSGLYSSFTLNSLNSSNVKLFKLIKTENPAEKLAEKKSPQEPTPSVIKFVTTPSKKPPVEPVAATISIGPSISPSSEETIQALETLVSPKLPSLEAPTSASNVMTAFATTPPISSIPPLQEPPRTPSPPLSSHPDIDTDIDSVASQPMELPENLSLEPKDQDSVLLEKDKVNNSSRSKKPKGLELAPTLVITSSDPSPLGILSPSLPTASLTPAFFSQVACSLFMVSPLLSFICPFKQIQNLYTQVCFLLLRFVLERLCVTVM
The conditions noted are these: protein: recombinant; tags: N-terminal GST; dsDNA, one strand shown. A digest of the protocol: as §1

A further test concerns the target T4, ETV2 (Homo sapiens, UniProt O00321 1-342).
T4 sequence: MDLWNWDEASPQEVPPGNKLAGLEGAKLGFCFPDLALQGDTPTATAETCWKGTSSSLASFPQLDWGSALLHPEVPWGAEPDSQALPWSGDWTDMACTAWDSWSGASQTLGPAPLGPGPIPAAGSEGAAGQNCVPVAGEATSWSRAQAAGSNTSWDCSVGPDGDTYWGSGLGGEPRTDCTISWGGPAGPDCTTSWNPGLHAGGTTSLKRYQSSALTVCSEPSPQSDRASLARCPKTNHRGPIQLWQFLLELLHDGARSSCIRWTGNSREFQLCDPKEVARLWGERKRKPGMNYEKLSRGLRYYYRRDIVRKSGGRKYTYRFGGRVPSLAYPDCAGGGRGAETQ
The conditions noted are these: protein: recombinant; tags: N-terminal GST; dsDNA, one strand shown. In a few lines: as §1

Another test has as its target T5, ELF3 (Homo sapiens, UniProt P78545 1-371).
T5 sequence: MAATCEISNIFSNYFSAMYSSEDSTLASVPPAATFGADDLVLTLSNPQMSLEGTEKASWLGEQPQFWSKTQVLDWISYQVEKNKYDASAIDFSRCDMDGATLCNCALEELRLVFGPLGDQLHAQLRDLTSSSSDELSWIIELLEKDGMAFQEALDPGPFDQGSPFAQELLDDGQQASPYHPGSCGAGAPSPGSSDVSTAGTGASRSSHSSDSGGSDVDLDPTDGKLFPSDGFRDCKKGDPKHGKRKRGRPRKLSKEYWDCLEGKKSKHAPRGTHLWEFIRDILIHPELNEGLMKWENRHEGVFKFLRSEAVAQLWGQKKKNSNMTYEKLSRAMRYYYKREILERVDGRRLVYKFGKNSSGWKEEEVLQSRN
The conditions noted are these: protein: recombinant; tags: N-terminal GST; dsDNA, one strand shown. In a few lines:
as §1

A further test concerns the target CRX (Homo sapiens, UniProt O43186 1-299). The conditions noted are these: protein: recombinant; tags: N-terminal GST; dsDNA, one strand shown. A digest of the protocol:
as §1

A further test addresses ETV1 (Homo sapiens, UniProt P50549 1-477). The conditions noted are these: protein: recombinant; tags: N-terminal GST; dsDNA, one strand shown. In a few lines:
as §1

In a further test the target is T6, ERF (Homo sapiens, UniProt P50548 1-548).
T6 sequence: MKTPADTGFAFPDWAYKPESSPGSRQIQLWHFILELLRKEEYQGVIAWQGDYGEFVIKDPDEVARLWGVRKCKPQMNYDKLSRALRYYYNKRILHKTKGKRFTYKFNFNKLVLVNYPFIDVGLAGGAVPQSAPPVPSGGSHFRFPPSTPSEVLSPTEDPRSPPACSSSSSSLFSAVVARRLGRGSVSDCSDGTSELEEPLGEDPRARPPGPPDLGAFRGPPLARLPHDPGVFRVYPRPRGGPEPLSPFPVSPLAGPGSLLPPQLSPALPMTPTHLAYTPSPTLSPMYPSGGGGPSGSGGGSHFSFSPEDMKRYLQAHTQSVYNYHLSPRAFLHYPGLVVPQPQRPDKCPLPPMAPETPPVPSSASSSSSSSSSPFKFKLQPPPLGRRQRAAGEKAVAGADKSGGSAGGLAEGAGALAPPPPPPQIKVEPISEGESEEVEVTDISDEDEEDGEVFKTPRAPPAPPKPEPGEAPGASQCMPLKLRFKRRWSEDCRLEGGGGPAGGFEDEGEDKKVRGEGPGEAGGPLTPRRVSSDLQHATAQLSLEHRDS
The conditions noted are these: protein: recombinant; tags: N-terminal GST; dsDNA, one strand shown. In a few lines:
as §1

Another test addresses T7, ETV3L (Homo sapiens, UniProt Q6ZN32 1-361).
T7 sequence: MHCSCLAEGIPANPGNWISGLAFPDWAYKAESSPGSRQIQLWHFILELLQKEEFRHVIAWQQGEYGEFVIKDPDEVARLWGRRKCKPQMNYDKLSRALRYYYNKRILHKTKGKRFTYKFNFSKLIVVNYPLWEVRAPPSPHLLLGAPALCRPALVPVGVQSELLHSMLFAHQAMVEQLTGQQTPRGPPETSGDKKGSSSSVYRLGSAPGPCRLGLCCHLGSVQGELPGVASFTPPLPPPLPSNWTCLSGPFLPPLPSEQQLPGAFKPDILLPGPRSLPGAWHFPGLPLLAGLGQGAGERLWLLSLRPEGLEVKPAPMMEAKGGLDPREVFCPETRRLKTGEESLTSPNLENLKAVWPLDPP
The conditions noted are these: protein: recombinant; tags: N-terminal GST; dsDNA, one strand shown. In a few lines: as §1

The target of a further test is T8, ETS2 (Homo sapiens, UniProt P15036 1-469).
T8 sequence: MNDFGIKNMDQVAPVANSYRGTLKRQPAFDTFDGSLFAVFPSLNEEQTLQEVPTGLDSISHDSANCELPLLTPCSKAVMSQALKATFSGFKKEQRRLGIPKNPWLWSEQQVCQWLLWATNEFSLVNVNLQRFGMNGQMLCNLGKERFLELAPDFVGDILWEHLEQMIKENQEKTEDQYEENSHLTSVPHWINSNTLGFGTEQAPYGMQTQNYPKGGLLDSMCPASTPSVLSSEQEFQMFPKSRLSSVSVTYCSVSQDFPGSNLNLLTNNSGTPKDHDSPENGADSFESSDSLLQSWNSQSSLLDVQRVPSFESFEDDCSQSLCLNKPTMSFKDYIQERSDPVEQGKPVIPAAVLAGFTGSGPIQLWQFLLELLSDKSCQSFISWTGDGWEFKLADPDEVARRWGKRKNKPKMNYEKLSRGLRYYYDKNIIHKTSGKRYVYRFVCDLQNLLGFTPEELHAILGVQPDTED
The conditions noted are these: protein: recombinant; tags: N-terminal GST; dsDNA, one strand shown. In a few lines:
as §1

The target of a further test is T9, SPDEF (Homo sapiens, UniProt O95238 1-335).
T9 sequence: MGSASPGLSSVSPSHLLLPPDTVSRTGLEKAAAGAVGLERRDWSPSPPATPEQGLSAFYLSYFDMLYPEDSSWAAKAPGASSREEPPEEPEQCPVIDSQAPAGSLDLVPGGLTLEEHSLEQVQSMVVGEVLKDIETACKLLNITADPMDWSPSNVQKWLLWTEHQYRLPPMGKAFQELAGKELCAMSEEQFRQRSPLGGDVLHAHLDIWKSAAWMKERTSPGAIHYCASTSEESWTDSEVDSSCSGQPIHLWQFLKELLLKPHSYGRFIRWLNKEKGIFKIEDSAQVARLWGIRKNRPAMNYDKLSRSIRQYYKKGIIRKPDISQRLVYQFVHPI
The conditions noted are these: protein: recombinant; tags: N-terminal GST; dsDNA, one strand shown. In a few lines:
as §1

A further test concerns the target T10, ETV7 (Homo sapiens, UniProt Q9Y603 1-341).
T10 sequence: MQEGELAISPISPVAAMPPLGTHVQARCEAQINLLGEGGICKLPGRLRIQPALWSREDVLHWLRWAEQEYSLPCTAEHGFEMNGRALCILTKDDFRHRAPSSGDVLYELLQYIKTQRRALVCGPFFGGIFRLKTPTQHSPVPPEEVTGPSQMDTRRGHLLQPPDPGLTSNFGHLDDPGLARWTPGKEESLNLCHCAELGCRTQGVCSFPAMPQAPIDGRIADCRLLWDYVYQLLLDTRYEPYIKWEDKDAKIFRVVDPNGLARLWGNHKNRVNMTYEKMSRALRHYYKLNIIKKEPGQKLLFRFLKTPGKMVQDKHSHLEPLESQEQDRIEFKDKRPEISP
The conditions noted are these: protein: recombinant; tags: N-terminal GST; dsDNA, one strand shown. A digest of the protocol:
as §1

The target of the next test is T11, ELF5 (Homo sapiens, UniProt Q9UKW6-2 1-255).
T11 sequence: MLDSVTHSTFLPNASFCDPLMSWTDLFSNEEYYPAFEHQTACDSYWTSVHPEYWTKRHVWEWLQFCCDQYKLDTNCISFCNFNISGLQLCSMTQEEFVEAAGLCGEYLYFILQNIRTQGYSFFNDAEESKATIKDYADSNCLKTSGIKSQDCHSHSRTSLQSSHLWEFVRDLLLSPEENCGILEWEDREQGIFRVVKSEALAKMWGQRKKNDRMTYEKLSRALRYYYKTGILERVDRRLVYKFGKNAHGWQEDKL
The conditions noted are these: protein: recombinant; tags: N-terminal GST; dsDNA, one strand shown. A digest of the protocol: as §1

Another test has as its target T12, ETV3 (Homo sapiens, UniProt P41162-2 1-143).
T12 sequence: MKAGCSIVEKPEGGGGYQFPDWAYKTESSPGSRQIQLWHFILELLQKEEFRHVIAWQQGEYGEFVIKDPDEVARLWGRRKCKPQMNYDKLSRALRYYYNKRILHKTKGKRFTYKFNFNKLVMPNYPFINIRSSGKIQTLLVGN
The conditions noted are these: protein: recombinant; tags: N-terminal GST; dsDNA, one strand shown. A digest of the protocol: as §1

A further test deals with ETV6 (Homo sapiens, UniProt P41212 1-452). The conditions noted are these: protein: recombinant; tags: N-terminal GST; dsDNA, one strand shown. In a few lines: as §1

Consider 1 sequence from publication PMC7862700, “An all-to-all approach to the identification of sequence-specific readers for epigenetic DNA modifications on cytosine”.

ELF4, sequence (Q99607 whole entry): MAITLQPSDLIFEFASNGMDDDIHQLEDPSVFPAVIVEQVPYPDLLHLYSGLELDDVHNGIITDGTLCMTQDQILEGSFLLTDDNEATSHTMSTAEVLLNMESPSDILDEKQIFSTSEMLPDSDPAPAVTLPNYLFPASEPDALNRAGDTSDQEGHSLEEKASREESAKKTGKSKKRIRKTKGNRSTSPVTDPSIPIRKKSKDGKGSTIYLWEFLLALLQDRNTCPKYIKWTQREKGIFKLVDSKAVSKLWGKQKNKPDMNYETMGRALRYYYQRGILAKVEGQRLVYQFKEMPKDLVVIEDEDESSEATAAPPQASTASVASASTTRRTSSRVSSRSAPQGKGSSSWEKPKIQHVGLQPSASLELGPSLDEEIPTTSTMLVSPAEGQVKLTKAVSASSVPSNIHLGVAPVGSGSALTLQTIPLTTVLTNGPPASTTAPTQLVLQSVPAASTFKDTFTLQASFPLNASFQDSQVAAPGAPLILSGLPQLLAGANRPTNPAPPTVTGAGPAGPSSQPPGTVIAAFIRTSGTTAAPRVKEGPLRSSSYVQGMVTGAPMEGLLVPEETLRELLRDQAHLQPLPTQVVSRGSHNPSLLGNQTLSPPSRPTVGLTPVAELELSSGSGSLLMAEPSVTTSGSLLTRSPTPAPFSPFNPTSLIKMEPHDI
ETV6, sequence (P41212 whole entry): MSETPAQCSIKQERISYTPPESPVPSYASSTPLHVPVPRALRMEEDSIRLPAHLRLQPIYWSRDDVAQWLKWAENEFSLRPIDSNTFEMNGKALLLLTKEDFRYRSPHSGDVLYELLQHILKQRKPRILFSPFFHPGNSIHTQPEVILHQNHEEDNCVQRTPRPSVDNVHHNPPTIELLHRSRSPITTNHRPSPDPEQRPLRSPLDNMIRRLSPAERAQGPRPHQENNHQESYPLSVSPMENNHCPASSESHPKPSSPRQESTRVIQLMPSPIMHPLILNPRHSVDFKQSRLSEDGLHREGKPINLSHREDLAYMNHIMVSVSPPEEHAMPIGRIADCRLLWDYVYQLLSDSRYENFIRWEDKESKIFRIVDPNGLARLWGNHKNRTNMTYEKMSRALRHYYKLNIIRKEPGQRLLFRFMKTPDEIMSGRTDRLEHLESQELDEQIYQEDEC
ETV5, sequence (P41161 whole entry): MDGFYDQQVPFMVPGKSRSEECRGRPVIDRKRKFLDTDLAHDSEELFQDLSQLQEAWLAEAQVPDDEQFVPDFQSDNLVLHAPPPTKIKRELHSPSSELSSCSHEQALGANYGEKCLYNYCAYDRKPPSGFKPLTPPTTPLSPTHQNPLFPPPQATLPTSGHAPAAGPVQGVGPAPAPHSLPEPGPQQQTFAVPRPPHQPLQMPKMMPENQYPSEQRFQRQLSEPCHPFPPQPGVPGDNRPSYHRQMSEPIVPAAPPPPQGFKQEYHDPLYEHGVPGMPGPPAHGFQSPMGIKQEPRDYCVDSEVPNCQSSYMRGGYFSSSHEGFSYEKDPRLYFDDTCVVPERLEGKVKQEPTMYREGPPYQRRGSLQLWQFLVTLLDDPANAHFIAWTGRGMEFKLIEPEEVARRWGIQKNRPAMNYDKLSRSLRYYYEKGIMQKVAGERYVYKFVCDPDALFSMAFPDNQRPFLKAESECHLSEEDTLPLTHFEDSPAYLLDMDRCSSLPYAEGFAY
HSF1, sequence (Q00613 whole entry): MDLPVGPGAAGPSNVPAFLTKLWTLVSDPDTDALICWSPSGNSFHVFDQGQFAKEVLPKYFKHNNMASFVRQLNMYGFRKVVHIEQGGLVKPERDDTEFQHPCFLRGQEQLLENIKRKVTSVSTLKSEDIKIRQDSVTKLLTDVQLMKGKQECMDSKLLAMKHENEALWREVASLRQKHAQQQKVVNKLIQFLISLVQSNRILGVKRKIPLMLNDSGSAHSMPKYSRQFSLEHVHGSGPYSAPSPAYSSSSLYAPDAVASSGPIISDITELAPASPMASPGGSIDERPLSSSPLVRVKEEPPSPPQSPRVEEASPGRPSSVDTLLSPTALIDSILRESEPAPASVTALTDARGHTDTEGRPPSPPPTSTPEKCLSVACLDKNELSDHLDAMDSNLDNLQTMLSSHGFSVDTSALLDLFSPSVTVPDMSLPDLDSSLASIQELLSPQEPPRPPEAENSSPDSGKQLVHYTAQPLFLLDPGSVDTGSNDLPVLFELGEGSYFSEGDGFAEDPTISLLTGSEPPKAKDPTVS
CRX, sequence (O43186 whole entry): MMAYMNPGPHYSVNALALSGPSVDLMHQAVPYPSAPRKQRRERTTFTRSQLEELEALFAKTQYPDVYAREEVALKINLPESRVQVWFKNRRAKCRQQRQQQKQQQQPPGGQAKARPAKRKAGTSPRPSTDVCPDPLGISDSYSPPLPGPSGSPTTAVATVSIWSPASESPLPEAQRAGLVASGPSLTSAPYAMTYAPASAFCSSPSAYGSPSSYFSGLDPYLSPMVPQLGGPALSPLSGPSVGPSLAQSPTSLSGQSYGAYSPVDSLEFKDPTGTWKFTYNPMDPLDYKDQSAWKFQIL
ETV1, sequence (P50549 whole entry): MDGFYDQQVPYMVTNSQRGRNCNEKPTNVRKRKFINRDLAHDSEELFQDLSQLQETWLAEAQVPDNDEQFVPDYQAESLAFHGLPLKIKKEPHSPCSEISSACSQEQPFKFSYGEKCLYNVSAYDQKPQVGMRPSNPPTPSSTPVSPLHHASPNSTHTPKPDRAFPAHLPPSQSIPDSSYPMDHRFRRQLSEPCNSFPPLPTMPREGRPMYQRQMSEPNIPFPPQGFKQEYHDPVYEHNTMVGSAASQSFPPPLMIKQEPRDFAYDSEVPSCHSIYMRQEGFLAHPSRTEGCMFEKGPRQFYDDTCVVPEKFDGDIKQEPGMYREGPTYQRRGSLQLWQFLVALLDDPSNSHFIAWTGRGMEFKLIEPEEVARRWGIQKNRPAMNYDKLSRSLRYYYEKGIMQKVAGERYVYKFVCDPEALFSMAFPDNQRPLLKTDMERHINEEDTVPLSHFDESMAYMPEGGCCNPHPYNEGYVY

For the sequence TCTTCG, the binding signal in the test with FEV is 1.49 fold enrichment (6-mer frequency, TF over GST control); in the test with ETV5, 1.51 fold enrichment (6-mer frequency, TF over GST control); with HSF1, 1.97 fold enrichment (6-mer frequency, TF over GST control); with SPIC, 1.38 fold enrichment (6-mer frequency, TF over GST control); with ELF4, 1.49 fold enrichment (6-mer frequency, TF over GST control); with ELK4 it was 1.45 fold enrichment (6-mer frequency, TF over GST control). Besides, the binding signal was 1.5 fold enrichment (6-mer frequency, TF over GST control) with ETV2; 1.47 fold enrichment (6-mer frequency, TF over GST control) with ELF3; 1.61 fold enrichment (6-mer frequency, TF over GST control) in the test with CRX; 1.47 fold enrichment (6-mer frequency, TF over GST control) in the test with ETV1; 1.45 fold enrichment (6-mer frequency, TF over GST control) in the test with ERF; 1.48 fold enrichment (6-mer frequency, TF over GST control) with ETV3L. For the same sequence, the binding signal is 1.55 fold enrichment (6-mer frequency, TF over GST control) with ETS2; 1.49 fold enrichment (6-mer frequency, TF over GST control) with SPDEF; 1.46 fold enrichment (6-mer frequency, TF over GST control) with ETV7; 1.4 fold enrichment (6-mer frequency, TF over GST control) in the test with ELF5; 1.49 fold enrichment (6-mer frequency, TF over GST control) with ETV3; 1.36 fold enrichment (6-mer frequency, TF over GST control) with ETV6.
